This is an account of results in PubChem BioAssay (EPA / NIEHS).

Assay [1] in a line: ATG_PBREM_CIS: Attagene CIS-FACTORIAL HepG2 Assay for human Phenobarbital-responsive Enhancer Module (PBREM) (AID 2282955). Conditions: HepG2 PBREM cis-reporter, Attagene multiplexed transcription; actives raise or lower the signal. In outline: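 Fluorescence of labelled reporter cDNA fragments, resolved by capillary electrophoresis, gives mRNA induction in transfected HepG2 cells treated for 24 h; DMSO serves as negative control and baseline.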

Assay [2] concerns the target Paired box protein Pax-6 (Homo sapiens) (UniProt P26367). Nature of the assay: ATG_Pax6_CIS: Attagene CIS-FACTORIAL HepG2 Assay for human Paired Box 6 (PAX6) (AID 2282956). Conditions: HepG2 CIS-FACTORIAL PAX6 reporter transcription, RNA readout; actives raise or lower the signal. In outline: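 Multiplexed cis-reporter HepG2 system; 24 h treatment; reporter mRNA read by RT-PCR/CE fluorescence; bidirectional fit vs DMSO.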

The nature of assay [3]: ATG_PXRE_CIS: Attagene CIS-FACTORIAL HepG2 Assay for human Pregnane X Receptor Element (PXRE) (AID 2282957). Conditions: HepG2 Attagene CIS-FACTORIAL PXRE reporter, mRNA; actives raise or lower the signal. In outline:
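Cells: HepG2, transiently transfected reporter units under cis promoter control. Exposure: 24 h. Detection: reporter mRNA via RT-PCR/CE fluorescence; bidirectional fitting, DMSO-referenced.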

Assay [4] in a line: ATG_PPRE_CIS: Attagene CIS-FACTORIAL HepG2 Assay for human Peroxisome Proliferator-activated Response Element (PPRE) (AID 2282958). Conditions: HepG2 PPRE cis-element reporter, Attagene transcription factor profiling; actives raise or lower the signal. In a few lines:
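Cells are first transfected transiently with the multiplexed reporter library, then dosed for 24 h. Total RNA is reverse-transcribed, amplified, fluorescently end-labeled and HpaI-cut before capillary electrophoresis; activity is fitted bidirectionally against DMSO controls.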

Assay [5] in a line: ATG_RORE_CIS: Attagene CIS-FACTORIAL HepG2 Assay for human RAR-related Orphan Receptor Element (RORE) (AID 2282959). Conditions: HepG2 Attagene cis-factorial RORE reporter, mRNA; actives raise or lower the signal. In a few lines:
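Cells were HepG2 carrying transfected cis-regulated reporter constructs, dosed for 24 hours. Total RNA was reverse-transcribed and reporter cDNA amplified, fluorescently labeled and sized by capillary electrophoresis. Activity was fitted bidirectionally relative to DMSO.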

The nature of assay [6]: ATG_Sox_CIS: Attagene CIS-FACTORIAL HepG2 Assay for human SRY-box transcription factor (SOX) (AID 2282960). Conditions: HepG2 Attagene cis-factorial SOX reporter, mRNA; actives raise or lower the signal. In a few lines:
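Transient MRTU transfection of HepG2; 24 h compound incubation; TriZol RNA, oligo(dT) RT, PCR, 6-FAM primer extension, HpaI cut, CE. Bidirectional fit, DMSO = baseline.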

Assay [7] concerns the target Transcription factor Sp1 (Homo sapiens) (UniProt P08047). The assay is described as follows: ATG_Sp1_CIS: Attagene CIS-FACTORIAL HepG2 Assay for human Specificity Protein 1 (Sp1) (AID 2282961). Conditions: HepG2 Sp1 cis-reporter transcription, actives raise or lower the signal. In outline: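 Endogenous Sp1 activity was gauged in human liver HepG2 cells bearing transfected reporter units under a cis-regulating promoter. After 24 h dosing, reporter mRNA was quantified by RT-PCR with capillary electrophoresis, and activity fitted bidirectionally versus DMSO.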

Assay [8] can be described thus: ATG_SREBP_CIS: Attagene CIS-FACTORIAL HepG2 Assay for human Sterol Regulatory Element Binding (SREBP) (AID 2282962). Conditions: HepG2 Attagene cis-factorial SREBP reporter, mRNA; actives raise or lower the signal. In outline:
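mRNA induction of transfected cis-promoter reporters in HepG2 cells, 24 h post-dose. Detection: RT-PCR with 6-FAM-labelled products, HpaI digest, capillary electrophoresis. DMSO served as negative control and baseline.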

The target of assay [9] is Signal transducer and activator of transcription 3 (Homo sapiens) (UniProt P40763). Nature of the assay: ATG_STAT3_CIS: Attagene CIS-FACTORIAL HepG2 Assay for human Signal Transducer and Activator of Transcription 3 (STAT3) (AID 2282963). Conditions: HepG2, Attagene cis-factorial STAT3 reporter transcription; actives raise or lower the signal. In a few lines: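 Endogenous STAT3-responsive cis-element activity was read in transiently transfected HepG2 cells after 24 h treatment. Reporter transcripts were quantified via RT-PCR and capillary electrophoresis, with DMSO as negative control and bidirectional curve fitting.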
Chain of Signal transducer and activator of transcription 3 (Homo sapiens) (P40763 whole entry, looked up): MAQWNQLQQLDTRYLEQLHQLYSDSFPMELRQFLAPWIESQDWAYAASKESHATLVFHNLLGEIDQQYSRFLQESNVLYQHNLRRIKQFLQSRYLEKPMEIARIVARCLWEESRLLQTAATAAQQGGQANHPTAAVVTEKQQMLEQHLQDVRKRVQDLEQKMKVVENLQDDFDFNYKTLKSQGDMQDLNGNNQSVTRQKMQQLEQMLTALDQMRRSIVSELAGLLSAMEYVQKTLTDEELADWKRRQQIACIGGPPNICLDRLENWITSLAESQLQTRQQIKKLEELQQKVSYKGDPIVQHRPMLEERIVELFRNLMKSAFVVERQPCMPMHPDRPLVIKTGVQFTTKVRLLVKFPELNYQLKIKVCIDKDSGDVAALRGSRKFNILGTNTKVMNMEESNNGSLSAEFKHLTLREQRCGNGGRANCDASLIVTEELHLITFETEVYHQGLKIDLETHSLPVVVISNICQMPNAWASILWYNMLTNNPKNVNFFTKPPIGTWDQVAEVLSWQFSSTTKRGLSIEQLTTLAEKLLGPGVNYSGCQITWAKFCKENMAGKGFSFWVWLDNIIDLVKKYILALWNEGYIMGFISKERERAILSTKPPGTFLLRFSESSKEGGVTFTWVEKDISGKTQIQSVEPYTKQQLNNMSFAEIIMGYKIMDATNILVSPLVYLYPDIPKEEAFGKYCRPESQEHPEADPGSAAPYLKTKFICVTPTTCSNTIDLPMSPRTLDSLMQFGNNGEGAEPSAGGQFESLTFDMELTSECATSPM

A short description of assay [10]: ATG_TCF_b_cat_CIS: Attagene CIS-FACTORIAL HepG2 Assay for human T-Cell-Factor with beta-catenin (TCF/b-cat) (AID 2282965). Conditions: HepG2 TCF/beta-catenin cis-reporter transcription, actives raise or lower the signal. In outline:
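Endogenous TCF/LEF activity read as reporter transcript level via RT-PCR and capillary electrophoresis fluorescence in transfected HepG2, 24 h exposure; gain or loss of signal fitted against DMSO controls.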

A short description of assay [11]: ATG_TAL_CIS: Attagene CIS-FACTORIAL HepG2 Assay for human TAL Basal Promoter (AID 2282966).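 Further: background control endpoint measuring basal TAL promoter reporter mRNA not a specific factor.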 Conditions: HepG2 Attagene cis-factorial TAL promoter reporter; actives raise or lower the signal. In a few lines: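 RT-PCR plus capillary electrophoresis quantifies reporter mRNA induction in transiently transfected HepG2 cells after 24 h chemical treatment. DMSO serves as negative control and baseline for bidirectional fitting.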

The nature of assay [12]: ATG_VDRE_CIS: Attagene CIS-FACTORIAL HepG2 Assay for human Vitamin D Receptor Element (VDRE) (AID 2282968). Conditions: HepG2 VDRE cis-reporter transcription, actives raise or lower the signal. In outline: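 Reporter mRNA induction, quantified by capillary electrophoresis of fluorescently labelled RT-PCR products, was read 24 h after dosing HepG2 cells carrying transiently transfected cis-regulated reporter units; gain or loss relative to DMSO.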

Assay [13] deals with Nuclear receptor subfamily 1 group I member 3 (Homo sapiens) (UniProt Q14994). Nature of the assay: ATG_CAR_TRANS: Attagene TRANS-FACTORIAL HepG2 Assay for human Constitutive Androstane Receptor (CAR) (AID 2282969; active means hit-call score of the fitted dose curve at least 0.9, where 1 is the maximum;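 further: activators raise reporter mRNA above DMSO so AC50 marks induction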). Conditions: HepG2 Attagene TRANS-FACTORIAL CAR reporter. In outline:
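Readout is reporter mRNA induction, quantified by fluorescent primer extension and capillary electrophoresis after RT-PCR. Cells were HepG2 transiently carrying chimeric NR-Gal4 constructs with GAL4-UAS reporters, treated for 24 h; activity scored upward from DMSO.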

For assay [14], the target named is Estrogen receptor (Homo sapiens) (UniProt P03372). Nature of the assay: ATG_ERa_TRANS: Attagene TRANS-FACTORIAL HepG2 Assay for human Estrogen Receptor alpha (ERa) (AID 2282970; active means hit-call score of the fitted dose curve at least 0.9, where 1 is the maximum). Conditions: HepG2 Attagene TRANS ERa GAL4 reporter, mRNA. In outline: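 Cells: HepG2, transiently transfected. Construct: GAL4-UAS reporter units regulated by exogenous NR-Gal4 chimeras. Time: 24 h. Detection: reporter mRNA by RT-PCR, capillary electrophoresis, fluorescence. Baseline: DMSO, upward fitting.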
Chain of Estrogen receptor (Homo sapiens) (P03372 whole entry, looked up, the tested form may be a part): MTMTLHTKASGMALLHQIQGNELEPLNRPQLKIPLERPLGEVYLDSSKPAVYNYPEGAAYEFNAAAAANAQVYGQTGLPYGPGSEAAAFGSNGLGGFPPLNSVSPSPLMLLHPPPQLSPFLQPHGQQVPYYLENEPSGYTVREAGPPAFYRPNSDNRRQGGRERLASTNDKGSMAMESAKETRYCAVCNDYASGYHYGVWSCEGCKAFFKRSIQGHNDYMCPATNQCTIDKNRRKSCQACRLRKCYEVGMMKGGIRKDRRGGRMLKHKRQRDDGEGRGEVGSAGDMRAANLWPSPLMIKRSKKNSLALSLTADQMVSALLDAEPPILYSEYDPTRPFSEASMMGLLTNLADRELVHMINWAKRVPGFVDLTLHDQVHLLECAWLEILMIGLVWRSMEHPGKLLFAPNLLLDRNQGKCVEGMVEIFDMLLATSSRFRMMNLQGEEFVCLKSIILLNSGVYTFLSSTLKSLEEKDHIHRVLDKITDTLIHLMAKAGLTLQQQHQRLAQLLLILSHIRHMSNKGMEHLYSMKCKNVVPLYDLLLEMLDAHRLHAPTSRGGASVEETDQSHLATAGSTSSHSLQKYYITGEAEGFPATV

The target in assay [15] is X-box-binding protein 1 (Homo sapiens) (UniProt P17861). Nature of the assay: ATG_Xbp1_CIS: Attagene CIS-FACTORIAL HepG2 Assay for human X-box Binding Protein 1 (XBP1) (AID 2282972). Conditions: HepG2 XBP1 cis-element reporter, Attagene multiplex; actives raise or lower the signal. In a few lines:
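Fluorescence-labelled cDNA fragments from reporter transcripts, separated by capillary electrophoresis, give the signal. Source: HepG2 cells transfected with promoter-driven reporter units, harvested 24 h post-dose. DMSO served as reference for bidirectional curve fitting.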

Assay [16] is described as follows: ATG_GAL4_TRANS: Attagene TRANS-FACTORIAL HepG2 Assay for GAL4 (Internal Marker) (AID 2282976; active means hit-call score of the fitted dose curve at least 0.9, where 1 is the maximum). Conditions: HepG2 Attagene TRANS GAL4 internal marker reporter. In outline:
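In transfected human HepG2 liver cells dosed 24 h, GAL4 reporter mRNA serves as a baseline marker. Detection by RT-PCR with fluorescent capillary electrophoresis, activity fitted upward relative to DMSO.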

Assay [17] can be described thus: ATG_TA_CIS: Attagene CIS-FACTORIAL HepG2 Assay for human TA Basal Promoter (AID 2282964). Conditions: HepG2 Attagene CIS-factorial TA basal promoter reporter; actives raise or lower the signal. In outline:
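Read-out: fluorescent reporter-transcript fragments resolved by capillary electrophoresis after RT-PCR and HpaI digestion. Source: HepG2 cells carrying transiently transfected multi-reporter cis constructs, treated 24 h. Endpoint fitted bidirectionally relative to DMSO.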

Assay [18] can be described thus: ATG_TGFb_CIS: Attagene CIS-FACTORIAL HepG2 Assay for human Transforming Growth Factor (TGF) (AID 2282967). Conditions: HepG2 Attagene CIS TGFb reporter, mRNA transcription; actives raise or lower the signal. In outline:
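Transient MRTU transfection of HepG2 (FuGene 6). Dose 24 h. TriZol RNA, oligo(dT) RT, PCR, 6-FAM primer extension, HpaI cut, CE. Bidirectional fit, DMSO = baseline.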

The nature of assay [19]: ATG_M_19_TRANS: Attagene TRANS-FACTORIAL HepG2 Assay for M19 Transcription Factor (Internal Marker) (AID 2282974; active means hit-call score of the fitted dose curve at least 0.9, where 1 is the maximum). Conditions: HepG2 Attagene TRANS-FACTORIAL M19 internal marker reporter. In a few lines: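 Cells: human HepG2, transiently transfected with multiplexed reporter transcription units. Exposure: 24 h. Detection: RT-PCR of reporter mRNA with capillary electrophoresis. Analysis: gain-of-signal vs DMSO.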

In general, AC50 refers to the midpoint of the concentration-response curve, whichever way the signal moves.

SMILES strings stand for the structures. Results filed as inconclusive are left out. Calls of active or inactive are those of the source. How the source made its calls, unless noted: active means hit-call score of the fitted dose curve at least 0.9, where 1 is the maximum; inactive means score below 0.9.

Chain of X-box-binding protein 1 (Homo sapiens) (P17861 whole entry, looked up, the tested form may be a part): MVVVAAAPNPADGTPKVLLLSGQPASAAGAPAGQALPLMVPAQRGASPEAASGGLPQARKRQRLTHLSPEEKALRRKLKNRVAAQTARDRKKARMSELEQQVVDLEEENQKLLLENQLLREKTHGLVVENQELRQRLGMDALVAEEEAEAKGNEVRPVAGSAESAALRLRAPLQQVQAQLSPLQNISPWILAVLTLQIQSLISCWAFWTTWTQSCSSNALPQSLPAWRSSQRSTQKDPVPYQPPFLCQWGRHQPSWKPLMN
Chain of Paired box protein Pax-6 (Homo sapiens) (P26367 whole entry, looked up): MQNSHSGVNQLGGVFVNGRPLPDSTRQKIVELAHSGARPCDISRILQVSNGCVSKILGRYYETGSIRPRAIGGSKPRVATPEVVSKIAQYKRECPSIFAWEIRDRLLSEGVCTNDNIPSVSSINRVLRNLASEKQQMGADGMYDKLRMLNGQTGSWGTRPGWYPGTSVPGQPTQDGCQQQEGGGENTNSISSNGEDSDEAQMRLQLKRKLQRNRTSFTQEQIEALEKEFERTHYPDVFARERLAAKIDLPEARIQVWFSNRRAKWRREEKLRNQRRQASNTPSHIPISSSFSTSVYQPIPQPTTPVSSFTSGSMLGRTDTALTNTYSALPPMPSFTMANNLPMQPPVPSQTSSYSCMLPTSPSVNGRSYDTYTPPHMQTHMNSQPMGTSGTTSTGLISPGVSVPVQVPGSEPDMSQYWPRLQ
Chain of Transcription factor Sp1 (Homo sapiens) (P08047 whole entry, looked up): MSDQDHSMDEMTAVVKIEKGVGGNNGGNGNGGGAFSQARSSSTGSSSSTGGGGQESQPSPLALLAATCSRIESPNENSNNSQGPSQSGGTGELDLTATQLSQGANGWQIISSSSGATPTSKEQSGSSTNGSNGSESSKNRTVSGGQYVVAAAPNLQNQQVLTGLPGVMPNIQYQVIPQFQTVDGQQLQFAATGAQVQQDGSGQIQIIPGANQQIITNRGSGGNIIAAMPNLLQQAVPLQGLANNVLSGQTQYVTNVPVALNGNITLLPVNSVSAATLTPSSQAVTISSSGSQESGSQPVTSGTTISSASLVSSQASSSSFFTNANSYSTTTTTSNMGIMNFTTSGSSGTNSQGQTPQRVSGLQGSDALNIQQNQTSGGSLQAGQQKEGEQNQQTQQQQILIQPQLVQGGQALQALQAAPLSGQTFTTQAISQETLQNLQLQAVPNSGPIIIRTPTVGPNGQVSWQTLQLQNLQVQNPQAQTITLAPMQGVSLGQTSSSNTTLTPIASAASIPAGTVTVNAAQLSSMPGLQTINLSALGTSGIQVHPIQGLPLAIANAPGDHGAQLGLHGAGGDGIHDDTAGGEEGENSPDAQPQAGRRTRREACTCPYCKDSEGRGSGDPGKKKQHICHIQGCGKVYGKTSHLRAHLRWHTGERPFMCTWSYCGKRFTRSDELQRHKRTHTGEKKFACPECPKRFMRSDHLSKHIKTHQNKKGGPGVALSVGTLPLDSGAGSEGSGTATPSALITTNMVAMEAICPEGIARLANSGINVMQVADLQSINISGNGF
Chain of Nuclear receptor subfamily 1 group I member 3 (Homo sapiens) (Q14994 whole entry, looked up, the tested form may be a part): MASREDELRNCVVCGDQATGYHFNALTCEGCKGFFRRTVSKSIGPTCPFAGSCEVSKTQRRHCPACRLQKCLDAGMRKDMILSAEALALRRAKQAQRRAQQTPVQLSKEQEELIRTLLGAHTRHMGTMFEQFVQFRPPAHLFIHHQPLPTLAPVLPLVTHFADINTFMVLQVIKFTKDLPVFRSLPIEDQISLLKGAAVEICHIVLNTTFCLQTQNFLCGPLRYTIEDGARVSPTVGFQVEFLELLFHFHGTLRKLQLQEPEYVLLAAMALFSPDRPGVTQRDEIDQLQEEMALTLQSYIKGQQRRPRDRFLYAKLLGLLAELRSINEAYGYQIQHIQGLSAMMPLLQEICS

Consider `COc1cc(C)ccc1O`, for which the result in assay [1], in assay [2], in assay [3], in assay [4], in [5] and in assay [6] was inactive. Further, the outcome in [7], in assay [8], in assay [9], in assay [10], in assay [11] and in [12] was inactive. Besides, the result in assay [13], in assay [14], in [15] and in assay [16] was inactive.
Regarding `O=C(O)C(F)(F)C(F)(F)C(F)(F)C(F)(F)C(=O)O`, the result in [1], in [2], in [3], in [4], in assay [5] and in [6] was inactive. In addition, the call in assay [7], in [8], in assay [9], in assay [17], in assay [10] and in assay [11] was inactive. In addition, the molecule was called inactive in assay [18], in [12], in [14], in assay [15] and in assay [16].
As for `CCCCCCCCCC[N+](C)(CCCCCCCCCC)CCC[Si](OC)(OC)OC`, the AC50 is 19.3 µM (active) in assay [1]; 3.94 µM (active) in [3]; 19.9 µM (active) in assay [4]; 18.2 µM (active) in [5]; 21.1 µM (active) in assay [7]; 17 µM (active) in assay [8]. The AC50 in assay [9] was 18.1 µM (active); in [15], 18 µM (active). Further, the result in [2], in [6], in [17], in assay [10], in assay [11] and in assay [18] was inactive. Also, the result in assay [12], in assay [13] and in assay [19] was inactive.
Regarding `CCCCCCCCCC(C)=O`, the result in assay [1], in assay [2], in assay [3], in assay [4], in assay [5] and in assay [6] was inactive. For the same molecule, the call in [7], in [8], in assay [9], in [17], in [10] and in [11] was inactive. The result in assay [18], in assay [12], in [14], in assay [15], in [19] and in assay [16] was inactive.
